Among the data in PubChem BioAssay (NCATS) are Potency values, retold here.

Assay [1] can be described thus: Primary qHTS for inhibitors of SARS-S pseudo-typed particle cell entry (AID 1479145). Further: nearly all actives have a fitted effect of over 45% in size. Further: potency means the concentration at half of the fitted maximal effect.
The nature of assay [2]: Primary qHTS for Huh7 cytotoxicity: counterscreen for inhibitors of MERS-S pseudotyped particle cell entry (AID 1479147). On the technique in general: qHTS replaces the single test concentration by a dilution series.
Assay [3] can be described thus: Primary qHTS for inhibitors of MERS-S pseudo-typed particle cell entry (AID 1479149). Further: nearly all actives have a fitted effect of over 60% in size.
The nature of assay [4]: Primary qHTS for Vero E6 cytotoxicity: counterscreen for inhibitors of SARS-S pseudo-typed particle cell entry (AID 1479150).
Assay [5] is described as follows: Confirmatory qHTS for VERO E6 Cytotoxicity Assay: Counterscreen for SARS-CoV-2 CPE Assay (AID 1508605). Further: series mostly up to about 20 µM; nearly all actives have a fitted effect of over 60% in size.

SMILES strings stand for the structures. Results filed as inconclusive are left out. Activity calls are given as the source filed them. The call rests on the fitted dose curve.

In the case of `CC(COc1ccccc1)NC(C)C(O)c1ccc(O)cc1` (configuration not stated), the Potency result in assay [1], in assay [2], in assay [3] and in assay [4] was “inactive” each time.
Take `O=C(Nc1ccc([N+](=O)[O-])cc1)Nc1ccc([N+](=O)[O-])cc1`: the Potency result in assay [1], in assay [2], in assay [3] and in assay [4] was “inactive” in each case.
Regarding `NS(=O)(=O)c1cc2c(cc1Cl)NC(C1CC3C=CC1C3)NS2(=O)=O` (configuration not stated), the Potency entry in assay [1], in assay [2], in assay [3] and in assay [4] was “inactive” throughout.
As for `NS(=O)(=O)c1cc2c(cc1Cl)NC(CSCc1ccccc1)=NS2(=O)=O`, the Potency entry in assay [1], in assay [2], in assay [3] and in assay [4] was “inactive” in each case.
For `COC(=O)C1=C(C)NC(COC(N)=O)=C(C(=O)OC(C)C)C1c1cccc(Cl)c1Cl` (configuration not stated), the Potency entry in assay [1], in assay [2], in assay [3] and in assay [4] was “inactive” throughout.
Consider `Cc1cc(O)c(C(C)C)cc1Cl`, for which the Potency entry in assay [1], in assay [2], in assay [3] and in assay [4] was “inactive” in each case.
As to `CCN(CC)C(=O)C1CN2CCc3cc(OC)c(OC)cc3C2CC1OC(C)=O` (configuration not stated), the Potency result in assay [1], in assay [2], in assay [3] and in assay [4] was “inactive” in each case.
For `CC(C)Cc1ccc(C(C)C(=O)OCc2ccccn2)cc1` (configuration not stated), the Potency entry in assay [1], in assay [2], in assay [3] and in assay [4] was “inactive” each time.
For the compound `O=C(O)C(=O)Nc1cccc(-c2nn[nH]n2)c1`, the Potency result in assay [1], in assay [2], in assay [3] and in assay [4] was “inactive” in each case.
Turning to `CCCCC[C@H](O)C=C[C@H]1[C@H](O)CC(=O)[C@H]1CC=CCCCC(=O)O`, the Potency entry in assay [1], in assay [2], in assay [3] and in assay [4] was “inactive” each time.
`CC(=O)OCC(=O)[C@@]12N=C(C)O[C@@H]1C[C@H]1[C@@H]3CCC4=CC(=O)C=C[C@]4(C)[C@H]3[C@@H](O)C[C@@]12C`: the Potency result in assay [1], in assay [2], in assay [3] and in assay [4] was “inactive” each time.
Turning to `CN(CCCN1c2ccccc2CCc2ccccc21)CC(=O)c1ccc(Cl)cc1`, the Potency result in assay [1], in assay [2], in assay [3] and in assay [4] was “inactive” throughout.
Take `Cc1ccc(/C=N/n2c(-c3ccccc3)csc2=S)cc1`: the Potency result in assay [1], in assay [2], in assay [3] and in assay [4] was “inactive” in each case.
As to `CC(=O)OCC(=O)[C@@]1(O)CC[C@H]2[C@@H]3CCC4=CC(=O)C=C[C@]4(C)[C@H]3[C@@H](O)C[C@@]21C`, the Potency entry in assay [1], in assay [2], in assay [3] and in assay [4] was “inactive” in each case.
On to `C[C@@H]1C[C@H]2[C@@H]3CCC4=CC(=O)C=C[C@]4(C)[C@@]3(Cl)[C@@H](O)C[C@]2(C)[C@@]1(OC(=O)c1ccco1)C(=O)CCl`, for which the Potency result in assay [1], in assay [2], in assay [3] and in assay [4] was “inactive” in each case.
As for `Oc1cc(O)c2c(c1)O[C@H](c1ccc(O)c(O)c1)[C@H](O)C2`, the Potency result in assay [1], in assay [2], in assay [3] and in assay [4] was “inactive” in each case.
On to `C[C@H](N)[C@H](O)c1cccc(O)c1`, for which the Potency result in assay [1], in assay [2], in assay [3] and in assay [4] was “inactive” each time.
As to `CCC(=O)Oc1ccc2c(c1)CC[C@@H]1[C@@H]2CC[C@@]2(C)[C@H]1C[C@@H](OC(=O)CC)[C@@H]2OC(=O)CC`, the Potency result in assay [1], in assay [2], in assay [3] and in assay [4] was “inactive” throughout.
As to `CO/N=C(/C(=O)N[C@@H]1C(=O)N2C(C(=O)O)=C(Cn3nnc(C)n3)CS[C@H]12)c1csc(N)n1`, the Potency entry in assay [1], in assay [2], in assay [3] and in assay [4] was “inactive” throughout.
In the case of `CCOC(=O)c1c(N)sc2c1CCN(Cc1ccccc1)C2`, the Potency entry in assay [1], in assay [2], in assay [3] and in assay [4] was “inactive” throughout.
In the case of `CCN(CCCc1ccccc1)CCCc1ccccc1`, the Potency entry in assay [1], in assay [2] and in assay [4] was “inactive” each time.
`C[N+]1(CC2COC(c3ccccc3)(C3CCCCC3)O2)CCCCC1` (configuration not stated): the Potency entry in assay [1], in assay [2] and in assay [4] was “inactive” in each case.
As to `CC(C)C(=O)Nc1cccc(C2CN3CCSC3=N2)c1` (configuration not stated), the Potency result in assay [1], in assay [2] and in assay [4] was “inactive” each time.
On to `CO[C@]1(NC(=O)CSC(F)F)C(=O)N2C(C(=O)O)=C(CSc3nnnn3CCO)CO[C@H]21`, for which the Potency entry in assay [1], in assay [2], in assay [3] and in assay [4] was “inactive” throughout.
Consider `CCCC(=O)O[C@]1(C(=O)CCl)[C@@H](C)C[C@H]2[C@@H]3CCC4=CC(=O)C=C[C@]4(C)[C@@]3(F)C(=O)C[C@@]21C`, for which the Potency entry in assay [1], in assay [2] and in assay [4] was “inactive” each time.
In the case of `O=C(O)CCC(=O)c1ccc(-c2ccccc2)cc1`, the Potency result in assay [1], in assay [2], in assay [3] and in assay [4] was “inactive” each time.
Regarding `CCCCOc1ccc(OCCCN2CCOCC2)cc1`, the Potency entry in assay [1], in assay [2], in assay [3] and in assay [4] was “inactive” each time.
As to `CCC(CN)=C(c1ccccc1)c1ccccc1`, the Potency entry in assay [1], in assay [2] and in assay [4] was “inactive” throughout.
As to `CCC(=O)O[C@]1(C(=O)SCF)[C@H](C)C[C@H]2[C@@H]3C[C@H](F)C4=CC(=O)C=C[C@]4(C)[C@@]3(F)[C@@H](O)C[C@@]21C`, the Potency entry in assay [1], in assay [2], in assay [3] and in assay [4] was “inactive” throughout.
Turning to `FC(F)(F)C(F)(F)C(F)(F)C(F)(F)C(F)(F)C(F)(F)C(F)(F)C(F)(F)Br`, the Potency result in assay [1], in assay [2] and in assay [4] was “inactive” each time.
Regarding `CCOC(=O)[C@H](CCc1ccccc1)N[C@H]1CCc2ccccc2N(CC(=O)O)C1=O`, the Potency result in assay [1], in assay [2], in assay [3], in assay [4] and in assay [5] was “inactive” in each case.
Turning to `CCOC(=O)Cn1cccc1-c1nc(-c2ccc(OC)cc2)c(-c2ccc(OC)cc2)s1`, the Potency in assay [1] is 14.1 µM (active). Further, the Potency entry in assay [2] and in assay [4] was “inactive” in each case.
